Assays:
Assay in all cases: thermal shift delta Tm vs DMSO control; higher = stronger stabilization (binding)
Details in all cases: 12.5 µM; protein concentration 2 µM
LOC_OS02G45750-cb003 = tested on: LOC_OS02G45750-cb003
In short: (§1)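 Heating from 25°C to 95°C at 0.05°C/s, fluorescence was recorded for 19.5 μl wells of 2 μM E. coli-expressed, purified rice kinase domain in 100 mM potassium phosphate pH 7.5, 150 mM NaCl, 10% glycerol and 5 × SYPRO Orange with compound in DMSO. Boltzmann fits gave melting temperatures for this differential scanning fluorimetry assay. The shift reported is the mean of three replicates against the DMSO-only protein.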

LOC_OS02G54510-cb004 = tested on: LOC_OS02G54510-cb004
In short: as §1

LOC_OS03G04050-cb001 = tested on: LOC_OS03G04050-cb001
In short: as §1

LOC_OS03G12390-cb001 = tested on: LOC_OS03G12390-cb001
In short: as §1

LOC_OS03G27990-cb004 = tested on: LOC_OS03G27990-cb004
In short: as §1

LOC_OS03G50450-cb001 = tested on: LOC_OS03G50450-cb001
In short: as §1

LOC_OS03G50810-cb003 = tested on: LOC_OS03G50810-cb003
In short: as §1

LOC_OS04G35114-cb001 = tested on: LOC_OS04G35114-cb001
In short: as §1

LOC_OS04G38480-cb003 = tested on: T1, LOC_OS04G38480-cb003
T1 sequence (whole entry): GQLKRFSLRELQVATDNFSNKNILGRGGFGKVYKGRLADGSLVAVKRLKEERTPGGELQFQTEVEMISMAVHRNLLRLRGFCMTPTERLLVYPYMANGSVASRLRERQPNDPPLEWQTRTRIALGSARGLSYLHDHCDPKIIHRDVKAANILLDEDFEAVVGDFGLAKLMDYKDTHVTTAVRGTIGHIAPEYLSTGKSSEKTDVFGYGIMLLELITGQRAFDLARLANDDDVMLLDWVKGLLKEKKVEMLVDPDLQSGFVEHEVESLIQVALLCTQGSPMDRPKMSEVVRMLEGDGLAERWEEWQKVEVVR
In short: as §1

LOC_OS04G41100-cb001 = tested on: T2, LOC_OS04G41100-cb001
T2 sequence (whole entry): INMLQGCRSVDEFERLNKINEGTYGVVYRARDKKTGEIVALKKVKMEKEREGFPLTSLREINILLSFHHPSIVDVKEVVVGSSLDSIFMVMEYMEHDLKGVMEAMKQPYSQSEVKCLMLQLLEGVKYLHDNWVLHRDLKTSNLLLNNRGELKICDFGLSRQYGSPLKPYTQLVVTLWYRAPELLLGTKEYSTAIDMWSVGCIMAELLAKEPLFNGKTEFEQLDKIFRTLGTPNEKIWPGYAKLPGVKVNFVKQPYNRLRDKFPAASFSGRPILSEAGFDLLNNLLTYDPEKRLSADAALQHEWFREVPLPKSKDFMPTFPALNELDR
In short: as §1

LOC_OS04G57630-cb004 = tested on: LOC_OS04G57630-cb004
In short: as §1

LOC_OS05G07850-cb002 = tested on: LOC_OS05G07850-cb002
In short: as §1

LOC_OS05G16824-cb004 = tested on: LOC_OS05G16824-cb004
In short: as §1

LOC_OS05G28520-cb001 = tested on: LOC_OS05G28520-cb001
In short: as §1

LOC_OS05G30820-cb001 = tested on: LOC_OS05G30820-cb001
In short: as §1

LOC_OS05G43570-cb004 = tested on: LOC_OS05G43570-cb004
In short: as §1

LOC_OS06G16330-cb003 = tested on: LOC_OS06G16330-cb003
In short: as §1

LOC_OS06G22820-cb001 = tested on: T3, LOC_OS06G22820-cb001
T3 sequence (whole entry): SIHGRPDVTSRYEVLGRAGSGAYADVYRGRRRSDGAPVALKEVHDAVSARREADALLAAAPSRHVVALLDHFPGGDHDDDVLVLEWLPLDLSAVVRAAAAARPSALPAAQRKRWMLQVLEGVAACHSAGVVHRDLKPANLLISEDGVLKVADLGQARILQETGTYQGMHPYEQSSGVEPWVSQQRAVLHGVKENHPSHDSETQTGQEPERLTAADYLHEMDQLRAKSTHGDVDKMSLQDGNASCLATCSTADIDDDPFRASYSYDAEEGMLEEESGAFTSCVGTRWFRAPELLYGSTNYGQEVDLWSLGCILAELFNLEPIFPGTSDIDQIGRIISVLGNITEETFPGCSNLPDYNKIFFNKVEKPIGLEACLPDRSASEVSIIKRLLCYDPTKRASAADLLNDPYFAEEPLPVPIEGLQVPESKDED
In short: as §1

LOC_OS07G06570-cb004 = tested on: LOC_OS07G06570-cb004
In short: as §1

LOC_OS07G07230-cb001 = tested on: LOC_OS07G07230-cb001
In short: as §1
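Note: purified Escherichia coli-expressed rice kinase domain construct.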

Sequence of LOC_OS06G16330-cb003 (as listed by the source): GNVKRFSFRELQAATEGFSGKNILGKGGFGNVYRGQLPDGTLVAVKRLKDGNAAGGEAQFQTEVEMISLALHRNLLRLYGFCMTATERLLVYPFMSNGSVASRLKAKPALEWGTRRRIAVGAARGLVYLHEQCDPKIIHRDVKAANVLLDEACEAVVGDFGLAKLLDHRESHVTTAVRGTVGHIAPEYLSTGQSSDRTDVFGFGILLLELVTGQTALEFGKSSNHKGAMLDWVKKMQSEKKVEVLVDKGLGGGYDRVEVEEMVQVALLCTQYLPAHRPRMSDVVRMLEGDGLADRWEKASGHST

SMILES | thermal shift delta Tm (LOC_OS02G45750-cb003) [°C] | thermal shift delta Tm (LOC_OS02G54510-cb004) [°C] | thermal shift delta Tm (LOC_OS03G04050-cb001) [°C] | thermal shift delta Tm (LOC_OS03G12390-cb001) [°C] | thermal shift delta Tm (LOC_OS03G27990-cb004) [°C] | thermal shift delta Tm (LOC_OS03G50450-cb001) [°C] | thermal shift delta Tm (LOC_OS03G50810-cb003) [°C] | thermal shift delta Tm (LOC_OS04G35114-cb001) [°C] | thermal shift delta Tm (LOC_OS04G38480-cb003) [°C] | thermal shift delta Tm (LOC_OS04G41100-cb001) [°C] | thermal shift delta Tm (LOC_OS04G57630-cb004) [°C] | thermal shift delta Tm (LOC_OS05G07850-cb002) [°C] | thermal shift delta Tm (LOC_OS05G16824-cb004) [°C] | thermal shift delta Tm (LOC_OS05G28520-cb001) [°C] | thermal shift delta Tm (LOC_OS05G30820-cb001) [°C] | thermal shift delta Tm (LOC_OS05G43570-cb004) [°C] | thermal shift delta Tm (LOC_OS06G16330-cb003) [°C] | thermal shift delta Tm (LOC_OS06G22820-cb001) [°C] | thermal shift delta Tm (LOC_OS07G06570-cb004) [°C] | thermal shift delta Tm (LOC_OS07G07230-cb001) [°C]
COc1cc2nccc(Oc3ccc(NC(=O)C4(C(=O)Nc5ccc(F)cc5)CC4)cc3)c2cc1OC | 1.97 | 1.19 | 0.5 | 0.4 | 0.27 | 0.3 | 0.76 | 1.45 | 2.61 | 0.93 | 2.62 | 12.8 | 3.14 | 7.75 | 0.54 | 0.51 | 5.17 | 1.2 | 0.82 | 0.35
CN1CCN(c2ccc(-c3ccncc3-c3cc(F)c(O)c(F)c3)cc2)CC1 | 0.61 | 0.42 | 0.42 | -0.07 | 0.3 | 0.59 | 0.5 | 1.01 | 1.07 | 0.43 | 0.24 | 3.75 | -0.65 | 0.95 | 0.41 | 0.25 | 1.09 | 0.54 | 0.48 | 0.18
Cc1ccc(Nc2nccc(N(C)c3ccc4c(C)n(C)nc4c3)n2)cc1S(N)(=O)=O | 3.91 | 1.36 | 0.35 | 1.04 | 0.21 | 0.3 | 1.55 | 4.77 | 1.08 | 3.24 | 0.96 | 8.97 | 4.72 | 0.97 | 0.39 | 1.48 | 3.83 | 0.9 | 1.14 | 0.54
CCCNC(=O)c1cn2ncnc(Nc3cc(C(=O)NC4CC4)ccc3C)c2c1C | 0.71 | 0.18 | 0.45 | -0.14 | 0.24 | 0.49 | 0.26 | 0.65 | 0.42 | 0.24 | 0.07 | 0.14 | -4.13 | 0.31 | 0.52 | 0.2 | -0.22 | 0.62 | 1.15 | 0.61
C=CC(=O)Nc1cc(Nc2nccc(-c3cn(C)c4ccccc34)n2)c(OC)cc1N(C)CCN(C)C [Osimertinib (AZD9291)] | 1.63 | 0.52 | 0.78 | 4.71 | 0.93 | 0.74 | 2.65 | 6.25 | 2.86 | 0.51 | 0.2 | 13.5 | -1.95 | 0.53 | 0.54 | 0.3 | 5.5 | 0.25 | 1.03 | 0.47
COc1ccc(-c2ccc3c(N4CCOCC4)nc(N4C[C@@H](C)O[C@@H](C)C4)nc3n2)cc1CO | 0.16 | -0.13 | -0.03 | 0.03 | 0.02 | -0.08 | -0.07 | 0.21 | 0.34 | 0.27 | -0.55 | -0.78 | -3.16 | 0 | 0.48 | 0.2 | -0.25 | 0.14 | 0.51 | 0.35
